# PubChem BioAssay (NCATS)
# Results filed as inconclusive are left out. Active and inactive are the calls of the source. The call rests on the fitted dose curve; in most records, active means well fitted curve in the direction sought with a large enough effect; inconclusive means small, poorly fitted or top-dose-only effect, or another doubt; inactive means no such curve, though single readings can be large; an effect the other way counts as inactive or inconclusive.
# Columns and labels:
# [1] = Quantitative High-Throughput drug screen in 47 multiple myeloma cell lines against the NCATS MIPE library collection: KMM1_JCRB cell viability assay (AID 1918960); further: nearly all actives have a fitted effect of over 30% in size;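 on viability (% of DMSO): 100% = DMSO-treated cells and 0% = medium-only wells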
# How it was run: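 Here, 48 h treatment with MIPE 4.0 agents at 37 °C preceded an ATP luminescence read. Plating density was 500 cells per well.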
# [2] = Quantitative High-Throughput drug screen in 47 multiple myeloma cell lines against the NCATS MIPE library collection: Karpas417_ECACC cell viability assay (AID 1918961); conditions: Karpas417 myeloma viability, CellTiter-Glo ATP luminescence, 48 h; viability (% of DMSO): at 45.8 µM (top of the series)
# How it was run: (§1)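 Steps: seed 500 cells per well; pin-transfer MIPE 4.0 library; incubate 48 h at 37C, 5% CO2, humidified; add CellTiter-Glo, 5 min room temperature; read luminescence.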
# [3] = Quantitative High-Throughput drug screen in 47 multiple myeloma cell lines against the NCATS MIPE library collection: KHM11_PLB cell viability assay (AID 1918962); further: nearly all actives have a fitted effect of over 35% in size
# How it was run: (§2)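 Luminescent ATP measurement with CellTiter-Glo gives viability, scaled between DMSO-only wells (100%) and media-only wells (0%). Cells, 500 per well, faced library compounds for 48 hours at 37C.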
# [4] = Quantitative High-Throughput drug screen in 47 multiple myeloma cell lines against the NCATS MIPE library collection: JIM3_ECACC cell viability assay (AID 1918963; further: nearly all actives have a fitted effect of over 35% in size)
# How it was run: as §2
# [5] = Quantitative High-Throughput drug screen in 47 multiple myeloma cell lines against the NCATS MIPE library collection: INA6_PLB cell viability assay (AID 1918965; further: nearly all actives have a fitted effect of over 55% in size)
# How it was run: as §1
# [6] = Quantitative High-Throughput drug screen in 47 multiple myeloma cell lines against the NCATS MIPE library collection: JJN3_DSMZ cell viability assay (AID 1918966; further: nearly all actives have a fitted effect of over 50% in size)
# How it was run: (§3)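 Approved and investigational drugs from MIPE 4.0 were added by pin tool to 500 cells per well. After 48 hours at 37C, ATP-based CellTiter-Glo luminescence indicated remaining viability.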
# [7] = Quantitative High-Throughput drug screen in 47 multiple myeloma cell lines against the NCATS MIPE library collection: H1112_PLB cell viability assay (AID 1918967; further: nearly all actives have a fitted effect of over 30% in size)
# How it was run: as §3
# [8] = Quantitative High-Throughput drug screen in 47 multiple myeloma cell lines against the NCATS MIPE library collection: KMS27_JCRB cell viability assay (AID 1918970); conditions: KMS27 myeloma cells, CellTiter-Glo ATP viability, 48 h; viability (% of DMSO): at 45.8 µM (top of the series); further: nearly all actives have a fitted effect of over 30% in size
# How it was run: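 Myeloma cells (500 per well) were exposed to MIPE 4.0 compounds for 48 h at 37 °C, 5% CO2; viability was read as ATP luminescence with CellTiter-Glo, normalized to DMSO-only (100%) and media-only (0%) wells.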
# [9] = Quantitative High-Throughput drug screen in 47 multiple myeloma cell lines against the NCATS MIPE library collection: JIM1_ECACC cell viability assay (AID 1918964)
# How it was run: as §3
# [10] = Quantitative High-Throughput drug screen in 47 multiple myeloma cell lines against the NCATS MIPE library collection: Karpas25_ECACC cell viability assay (AID 1918968; further: nearly all actives have a fitted effect of over 35% in size)
# How it was run: as §3
# Potency means the concentration at half of the fitted maximal effect.
Compound,Potency [1],Potency [2],Potency [3],Potency [4],Potency [5],Potency [6],Potency [7],Potency [8],Potency [9],Potency [10],viability (% of DMSO) [2]
C=CC[N+]1([C@H]2C[C@H]3[C@@H]4CC[C@H]5C[C@H](O)[C@@H](N6CCOCC6)C[C@]5(C)[C@@H]4CC[C@]3(C)[C@H]2OC(C)=O)CCCC1,inactive,inactive,inactive,inactive,inactive,0.0053 µM (active),inactive,inactive,,,
Cc1cccc(Nc2nc(N[C@@H]3CCCC[C@H]3N)ncc2C(N)=O)c1,16.6 µM (active),3.72 µM (active),4.18 µM (active),,1.48 µM (active),16.6 µM (active),,23.5 µM (active),5.9 µM (active),10.5 µM (active),
CC(C)Oc1cc(Nc2nc(N[C@@H](C)c3ccc(F)cn3)ncc2Cl)[nH]n1,16.6 µM (active),2.64 µM (active),10.5 µM (active),8.33 µM (active),7.43 µM (active),20.9 µM (active),,20.9 µM (active),20.9 µM (active),10.5 µM (active),
Cc1ccccc1-n1c(Cn2nc(-c3cccc(O)c3)c3c(N)ncnc32)nc2cccc(C)c2c1=O,0.935 µM (active),4.18 µM (active),18.7 µM (active),3.72 µM (active),1.05 µM (active),,2.64 µM (active),0.469 µM (active),1.18 µM (active),2.64 µM (active),
CCNC(=O)CCCC=CC[C@@H]1[C@H](C=CC(O)CCc2ccccc2)[C@@H](O)C[C@@H]1O (stereo partly specified),inactive,inactive,,inactive,inactive,,inactive,inactive,inactive,inactive,
CO[C@H]1/C=C\O[C@@]2(C)Oc3c(C)c(O)c4c(O)c(c5c(nc6cc(C)ccn65)c4c3C2=O)NC(=O)C(C)=CC=C[C@H](C)[C@H](O)[C@@H](C)[C@@H](O)[C@@H](C)[C@H](OC(C)=O)[C@H]1C,18.7 µM (active),0.833 µM (active),,inactive,,,inactive,18.7 µM (active),18.7 µM (active),,
Cn1c(=O)c(-c2c(Cl)cccc2Cl)cc2cnc(Nc3cccc(C(=O)O)c3)nc21,0.209 µM (active),0.059 µM (active),,inactive,,4.18 µM (active),,0.526 µM (active),0.0264 µM (active),inactive,
CC(C)CNc1ccnc(NCc2csc(-c3ccccc3)n2)n1,7.43 µM (active),16.6 µM (active),,5.26 µM (active),2.64 µM (active),,6.62 µM (active),13.2 µM (active),11.8 µM (active),0.935 µM (active),
CC(C)C[C@@H](N)[C@H](O)C(=O)N[C@H](C(=O)N[C@H](C(=O)N[C@@H](CC(=O)O)C(=O)O)C(C)C)C(C)C,inactive,inactive,,20.9 µM (active),,,,inactive,inactive,,
OC[C@H]1O[C@@H](O[C@H]2[C@@H](O)[C@@](O)(CO)O[C@@H]2CO)[C@H](O)[C@@H](O)[C@@H]1O,inactive,inactive,,,inactive,,inactive,inactive,inactive,inactive,
O=C(c1ccc(C=Cc2n[nH]c3ccccc23)cc1)N1CCNCC1,5.26 µM (active),,0.833 µM (active),2.64 µM (active),3.32 µM (active),18.7 µM (active),,,3.72 µM (active),3.72 µM (active),
CCN(CC)CCCCNc1nc2cc(Cl)c(Cl)cc2nc1-c1ccc(-c2cccs2)s1,9.35 µM (active),,10.5 µM (active),8.33 µM (active),4.69 µM (active),23.5 µM (active),7.43 µM (active),8.33 µM (active),9.35 µM (active),8.33 µM (active),
Cc1ccc2c(c1)c1c(n2CCc2ccc(C)nc2)CCN(C)C1,inactive,inactive,,inactive,,,inactive,inactive,inactive,,
CN(C)S(=O)(=O)c1ccc2c(c1)C(=Cc1cc3c([nH]1)CCCC3)C(=O)N2,inactive,1.32 µM (active),,11.8 µM (active),3.72 µM (active),4.69 µM (active),,3.32 µM (active),,16.6 µM (active),
CCCCOCCOc1nc(-c2ccc(C(=O)O)c(F)c2)sc1C,inactive,inactive,,0.372 µM (active),,,inactive,inactive,,,
COc1c(C)cnc(Cn2cnc3c(Cl)nc(N)nc32)c1C,0.059 µM (active),0.0235 µM (active),,0.148 µM (active),0.148 µM (active),0.166 µM (active),0.132 µM (active),0.209 µM (active),,0.209 µM (active),
Nc1ncnc2c1ncn2[C@@H]1O[C@H](CO)[C@@H](O)[C@@H]1O,1.32 µM (active),0.118 µM (active),,inactive,3.32 µM (active),,inactive,0.418 µM (active),7.43 µM (active),5.26 µM (active),
CC1=C(CC(=O)O)c2cc(F)ccc2C1=Cc1ccc(S(C)=O)cc1 (stereo unspecified),20.9 µM (active),14.8 µM (active),,13.2 µM (active),18.7 µM (active),10.5 µM (active),,,,,

Compound,Potency [1],Potency [2],Potency [3],Potency [4],Potency [5],Potency [6],Potency [7],Potency [8],Potency [9],Potency [10],viability (% of DMSO) [2]
CCc1cc(-c2n[nH]c(C)c2-c2ccc3c(c2)OCCO3)c(O)cc1O,3.72 µM (active),,4.69 µM (active),8.33 µM (active),4.69 µM (active),4.18 µM (active),8.33 µM (active),5.9 µM (active),5.9 µM (active),7.43 µM (active),
C[C@@H]1CC=CC=CC=CC=C[C@@H](O[C@@H]2O[C@H](C)[C@@H](O)[C@H](N)[C@H]2O)C[C@@H]2O[C@](O)(C[C@@H](O)C[C@@H]3O[C@@H]3C=CC(=O)O1)C[C@H](O)[C@@H]2C(=O)O,inactive,,13.2 µM (active),5.9 µM (active),18.7 µM (active),,16.6 µM (active),,inactive,20.9 µM (active),
Cc1ccc(S(=O)(=O)Nc2nc3ccccc3nc2Nc2ccc3nsnc3c2)cc1,0.911 µM (active),,0.575 µM (active),1.82 µM (active),1.29 µM (active),1.44 µM (active),,0.162 µM (active),0.182 µM (active),0.645 µM (active),
O[C@@H](COc1cccc2ncccc12)CN1CCN(C2c3ccccc3[C@@H]3[C@H](c4ccccc42)C3(F)F)CC1 (stereo partly specified),inactive,inactive,,13.2 µM (active),,14.8 µM (active),,,,,
CC(=O)O[C@]1(C(C)=O)CC[C@H]2[C@@H]3C=C(Cl)C4=CC(=O)[C@@H]5C[C@H]5[C@]4(C)[C@@H]3CC[C@@]21C,18.7 µM (active),,,23.5 µM (active),14.8 µM (active),,9.35 µM (active),18.7 µM (active),,9.35 µM (active),112% (active)
CCC=CC[C@H]1C(=O)CC[C@@H]1CC(=O)OC,inactive,inactive,,inactive,inactive,,inactive,inactive,inactive,inactive,
CC(=O)OCC(=O)[C@@]1(O)CC[C@H]2[C@@H]3CCC4=CC(=O)C=C[C@]4(C)[C@@H]3[C@@H](O)C[C@@]21C,inactive,inactive,,,7.43 µM (active),,inactive,inactive,inactive,0.526 µM (active),
CCc1cccc(CC)c1NC(=O)N1Cc2[nH]nc(NC(=O)c3ccc(N4CCN(C)CC4)cc3)c2C1,7.43 µM (active),,16.6 µM (active),4.69 µM (active),4.69 µM (active),1.66 µM (active),20.9 µM (active),,inactive,13.2 µM (active),
O=C(O)C1=NC(C(=O)O)CC(C=CN2c3cc(O)c(OC4OC(CO)C(O)C(O)C4O)cc3CC2C(=O)O)=C1 (stereo unspecified),inactive,inactive,,inactive,inactive,,inactive,inactive,inactive,inactive,
CNC(=O)[C@H](CC1=CN=C2C=CCC=C12)NC(=O)[C@@H](CC(=O)NO)CC(C)C,0.148 µM (active),0.0209 µM (active),,26.4 µM (active),33.2 µM (active),,14.8 µM (active),0.0935 µM (active),0.0833 µM (active),6.62 µM (active),
NC1(C(=O)N[C@@H](CCO)c2ccc(Cl)cc2)CCN(c2ncnc3[nH]ccc23)CC1,0.118 µM (active),,1.87 µM (active),1.05 µM (active),7.43 µM (active),2.96 µM (active),7.43 µM (active),,0.209 µM (active),0.418 µM (active),
COc1nccc(-c2c(-c3ccc(F)cc3)ncn2C2CCC(O)CC2)n1 (stereo unspecified),inactive,4.69 µM (active),,inactive,13.2 µM (active),,,,,,
CC(C)C[C@@H](C(=O)N[C@H](C(=O)OC1CCCC1)c1ccccc1)[C@H](O)C(=O)NO,4.18 µM (active),1.32 µM (active),,5.26 µM (active),,,,2.64 µM (active),,20.9 µM (active),
COC(=O)N1CCN(Cc2cccc(NC(=O)Nc3ccc(C)nc3)c2F)CC1,inactive,0.0047 µM (active),,,,,,inactive,inactive,,
N#CC(=C1Nc2ccccc2S1)c1ccnc(OCc2ccc(CN3CCOCC3)cc2)n1,0.0743 µM (active),0.0059 µM (active),,5.26 µM (active),5.26 µM (active),2.09 µM (active),,0.0264 µM (active),,0.235 µM (active),
C[C@H]1O[C@@H](n2cc(F)c(=O)[nH]c2=O)[C@H](O)[C@H]1O,5.26 µM (active),inactive,,11.8 µM (active),13.2 µM (active),inactive,,,,18.7 µM (active),
CC[C@H](NC(=O)[C@H](C)NC)C(=O)N1C[C@@H](O)C[C@H]1Cc1c(-c2[nH]c3cc(F)ccc3c2C[C@H]2C[C@H](O)CN2C(=O)[C@H](CC)NC(=O)[C@H](C)NC)[nH]c2cc(F)ccc12,14.8 µM (active),,inactive,1.48 µM (active),11.8 µM (active),inactive,11.8 µM (active),0.935 µM (active),2.09 µM (active),16.6 µM (active),
N#CC(c1ccnc(NCCc2cccnc2)n1)c1nc2ccccc2s1 (stereo unspecified),4.69 µM (active),,11.8 µM (active),16.6 µM (active),3.72 µM (active),10.5 µM (active),18.7 µM (active),7.43 µM (active),5.9 µM (active),7.43 µM (active),
